# Experimental data as given in PubChem BioAssay (EPA / NIEHS).
# Active and inactive are the calls of the source. The calls were made as follows: active = hit-call score of the fitted dose curve at least 0.9, where 1 is the maximum; inactive = score below 0.9.
# Read-out: Caspase-3 (Homo sapiens) (UniProt P42574)
# Experiment: LTEA_HepaRG_CASP3: Life Technologies and Expression Analysis (LTEA) Assay for cysteine-aspartic acid protease (CASP3) using HepaRG (AID 2283477)
# Settings: mRNA level, 48 h; actives raise or lower the signal
# Procedure: LTEA_HepaRG is a cell based, multiplexed-readout assay that uses HepaRG, a human liver cell line, with measurements taken at 48 hours after chemical dosing on a 96-well plate.LTEA_HepaRG_CASP3 is one of 102 assay component(s) measured in the LTEA HepaRG cell culture assay. It is a marker of Cell proliferation, survival, death.Data from the assay component LTEA_HepaRG_CASP3 was analyzed into 1 endpoint. This assay endpoint, LTEA_HepaRG_CASP3, was analyzed with bidirectional fitting relative to DMSO as the negative control and baseline of activity. Using a type of inducible reporter, measures of mRNA induction for gain or loss-of-signal activity can be used to understand regulation of transcription factor activity. To generalize the intended target to other relatable targets, this assay endpoint is annotated to the protease intended target family, where the subfamily is cysteine protease.
# A total of 1060 chemcials from the ToxCast library were tested in eight-point concentration-response experiments. Cell culture and cytotoxicity assays were conducted at Thermo Fisher Scientific's Custom Services facility (Madison, WI). A single lot of human HepaRG cells (Thermo Fisher Scientific, Frederick, MD) was used for the cell culture experiments. 96-well format collagen type I coated plates of human HepaRG cells were prepared using established methods. Briefly, cryopreserved HepaRG cells were thawed, plated at a density of approximately 100,000 cells/well in HepaRG Thaw, Plate, and General Purpose media (HPRG770, Thermo Fisher Scientific), and incubated for 48 hours. 0.5% DMSO was selected as vehicle control to balance the requisite need of DMSO in HepaRG cultures to maintain differentiation (for example, baseline metabolism, proportions of hepatocytes vs. cholangiocytes), while enabling further hepatic receptor pathway activation (for example, PXR and CAR) in response to chemical exposure. 48 hours after plating, the culture medium was replaced with HepaRG Serum-Free Incudtion Media. Cells were exposed to each test chemical in duplicate and maintained in CO2 incubators for another 48 hours. Chemical plates were thawed to room temperature and 200x concentrations of treatment groups were prepared. 8-point conentration-reponse curves were made with the highest exposure at 100 uM, followed by half-log dilutions, all in 0.5% DMSO. Each test plate contained variouse controls, induction positive controls (1mM phenobarbital), cytotoxicity positive controls ([…] aflatoxin B1), vehicle controls (0.5% DMSO), and total lysis controls (0.5% DMSO). Cell morphology images were taken using an Essen IncuCyte FLR automated microscope, with six 96-well plates imaged in about 24 minutes. Images were captured and exported and JPEG files. Spent culture media was transfered to black-well plates for the LDH assay, and remaining media was sorted at -80 C for later use. Cells were treated with RLT buffer and frozen until shipped for gene expression analysis. Total RNA was isolated from the cell suspension in 75 uL of Buffer RLT (Qiagen, Germantown, MD 20874) by Quintiles/Expression Analysis (Durham, NC) using a custom isolation procedure. Total RNA from each plate well was transferred to a preamplification plate. Fluidigm's 96.96 Dynamic ArrayTM (Fluidigm, Amsterdam, the Netherlands) technology was used for gene expression analyses by quantitative reverse transcription polymerase chain reaction (qRT-PCR, performed by Quintiles/Expression Analysis, Durham, NC)89. Standard TaqManTM Assays (Applied Biosystems/ThermoFisher Scientific, Foster City, CA) were used to assess the expression of 93 genes selected based on their selectivity and sensitivity to important hepatic receptors known to be modulated by environmental chemicals; importance in human hepatocyte functionality; and hepatotoxicity. […]
# Chain of Caspase-3 (Homo sapiens) (P42574 whole entry, looked up): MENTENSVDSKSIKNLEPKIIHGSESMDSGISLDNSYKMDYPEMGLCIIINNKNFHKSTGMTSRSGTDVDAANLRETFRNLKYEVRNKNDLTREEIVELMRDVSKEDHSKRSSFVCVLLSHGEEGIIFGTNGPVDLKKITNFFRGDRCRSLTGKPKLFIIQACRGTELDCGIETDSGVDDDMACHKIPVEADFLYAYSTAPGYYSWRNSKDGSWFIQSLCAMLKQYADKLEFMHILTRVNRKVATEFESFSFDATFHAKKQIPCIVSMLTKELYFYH
SMILES,outcome,AC50
FC(F)(F)C(F)(F)C(F)(F)C(F)(F)C(F)(F)C(F)(F)CCI,inactive,
Nc1ccc(S(=O)(=O)c2ccc(N)cc2)cc1,inactive,
Cc1c(C(=O)O)c(O)cc2c1C(=O)c1c(O)c([C@@H]3O[C@H](CO)[C@@H](O)[C@H](O)[C@H]3O)c(O)c(O)c1C2=O,inactive,
COc1ccc(C)cc1N,inactive,
C1CCC(SSC2CCCCC2)CC1,inactive,
Cc1ccc(C)c(C)c1,inactive,
CC(=O)Oc1ccccc1C(=O)O,inactive,
COc1cc(-c2nc(NC(=O)c3cc4cc(C)cc(C)c4n3CC(=O)O)sc2CCC2CCCCC2)c(OC)cc1Cl,,11 µM (active)
CCCCCC(=O)O,inactive,
CCOc1ccc2c(c1)C(C)=CC(C)(C)N2,inactive,
CCCCCCCC=O,inactive,
CCCCc1ccc2c(n1)[C@@H](c1ccc(OC)cc1C[C@H](C)C(=O)O)[C@H](C(=O)O)[C@H]2c1ccc2c(c1)OCO2,inactive,
COC(=O)c1ccc(O)cc1,inactive,
O=c1[nH]cc(F)c(=O)[nH]1,inactive,
CC(C)c1ccc(C(=O)N=C(N)N)cc1S(C)(=O)=O,,0.383 µM (active)
Cc1ccc(C(C)C)c(O)c1,inactive,
COc1cc(S(=O)(=O)O)c(C)cc1N=Nc1c(O)ccc2cc(S(=O)(=O)O)ccc12,inactive,
CC1=C(/C=C/C(C)=C/C=C/C(C)=C/CO)C(C)(C)CCC1,inactive,
Oc1ccc2c(c1)OC[C@@H](N1CCC(O)(c3ccc(F)cc3)CC1)[C@H]2O,inactive,
NCC1(Cc2noc(=O)[nH]2)CCCCC1,inactive,

SMILES,outcome,AC50
Clc1cc(Cl)c(Cl)cc1Cl,inactive,
Nc1ccc2c(c1)C(=O)c1ccccc1C2=O,inactive,
CN1CCN(Cc2cc(-c3ccc4[nH]c(=O)oc4c3)co2)[C@@H](c2ccc(F)cc2)C1,inactive,
CCCCCCCCCCCCCCCC,inactive,
C=CCOC(=O)c1ccccc1C(=O)OCC=C,inactive,
COc1ccc2c(c1)c(CC(=O)O)c(C)n2C(=O)c1ccc(Cl)cc1,inactive,
Cc1ccc(Cl)cc1,inactive,
Cc1ccc(N(C)C)cc1,inactive,
CCCCCCCCCCCCCO,inactive,
CCOC(=O)CCC(=O)OCC,inactive,
O=C(N[C@@H](Cc1ccccc1)[C@@H](O)C(=O)N1C[C@@H](O)[C@@H](O)C1)c1cc2cc(Cl)ccc2[nH]1,inactive,
O=[N+]([O-])C(CO)(CO)CO,inactive,
Cc1ccccc1Cl,inactive,
O=C(O)CCCCC(=O)O,inactive,
Cc1nc(C)nc(N2C[C@@H](C)N(c3ccnc([C@@H](C)O)n3)[C@@H](C)C2)n1,inactive,
Cc1cccc([N+](=O)[O-])c1C,inactive,
CCc1c(C(=O)NN2CCCCC2)nn(-c2ccc(Cl)cc2Cl)c1-c1ccc(Br)cc1,,50 µM (active)
Cc1cc(=O)[nH]c(=S)[nH]1,inactive,
C[C@]12C=CC(=O)C=C1CC[C@@H]1[C@@H]2C(=O)C[C@@]2(C)[C@H]1CC[C@]2(O)C(=O)CO,inactive,
CCCc1cc(=O)[nH]c(=S)[nH]1,inactive,
